# Compound activity as filed in PubChem.
# NCOA3 inh – human NCOA3 inhibition; HEK293 GAL4-SRC3 luciferase reporter, luminescence; hit rate 0.17% among 360,000; inhibition, % at 3.6 µM;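 active = inhibition above a per-campaign cutoff, the mean of all compounds plus 3 SD, cut at about 60% in these data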;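 note: 0% = DMSO-treated cells and 100% = gossypol-treated cells at 36 µM; higher means less SRC3-driven luciferase light from the GAL4 reporter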
# NCOA1 inh – inhibitors of human steroid receptor coactivator 1 (SRC1). inhibition, % at 3.6 µM. hit rate 0.12% among 360,000. HEK293 GAL4-SRC1 luciferase reporter, luminescence. Q15788;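 active = inhibition above the campaign mean plus 3 SD, with each screening campaign given its own cutoff, cut at about 60% in these data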;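 note: 0% = DMSO treated cells and 100% = gossypol at 36 µM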
# NR5A2 inv ag – NR5A2 inverse agonism in reporter assay. O00482. HEK293T StAR-luciferase reporter, LRH-1 transfected, 24 h. inhibition, % at 3.6 µM. hit rate 0.13% among 360,000. AID 602396;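 active = inhibition above the mean inhibition of all tested compounds plus 3 SD, cut at about 73% in these data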;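 note: 0% = DMSO wells and 100% = reporter-only cells lacking LRH-1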
# NCOA2 inhibitor – inhibits human steroid receptor coactivator 2; hit rate 0.17% among 370,000; HEK293 GAL4-SRC2 luciferase reporter, luminescence; inhibition, % at 9 µM;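 active = inhibition above the mean inhibition of all tested compounds plus 3 SD, set per campaign, cut at about 52% in these data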;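 note: 0% = DMSO treated cells and 100% = cells given Gossypol at 36 µM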
# COUP-TFII inh – inhibitors of human COUP-TFII (NR2F2); P24468; inhibition, % at 8.6 µM; AID 686940; HEK293T NGFI-A luciferase reporter, luminescence; hit rate 0.7% among 370,000;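 active = inhibition above a per-plate cutoff, mean inhibition of test wells between control levels plus 3 SD, cut at about 38% in these data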;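 note: cells cotransfected with COUP-TFII expression vector driving the NGFI-A reporter; 0% = median of COUP-TF2 test wells and 100% = reporter-only cells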
# VP16 Luc counter – VP16 inhibition counter-screen for COUP-TFII. hit rate 25% among 2,500. shares compounds with COUP-TFII inh. inhibition, % at 8.5 µM. AID 687007. HEK293 Gal4-VP16 luciferase reporter, luminescence; in the data active = inhibition above about 13%
# COUP-TFII conf – COUP-TFII (NR2F2) inhibition, confirmation assay; shares compounds with COUP-TFII inh; HEK293 NGFI-A luciferase reporter, luminescence; inhibition, % at 8.5 µM; hit rate 45% among 2,500;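 active = mean inhibition over three repeats above a set limit taken from the earlier primary screen, cut at about 38% in these data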;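 note: 100% = cells given the luciferase reporter alone without the COUP-TF2 vector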
# * = called active by the depositor; / = no result shown. Only some compounds are listed: those with a hit (about 0.83% of all), similar ones and a draw of the others.
SMILES,NCOA3 inh,NCOA1 inh,NR5A2 inv ag,NCOA2 inhibitor,COUP-TFII inh,VP16 Luc counter,COUP-TFII conf
CC(N)C(=O)NC1C2C(=C(O)CC(O)C2O)C(=O)OC1(C)C(Cl)Cl (configuration not stated),91*,93*,97*,64*,76*,10,57*
CCC(=NCCc1c[nH]c2ccccc12)c1c(O)n(C)c(=O)n(C)c1=O,10,14,18,12,47*,-1,20
Brc1csc(N2CCNCC2)n1,/,/,/,/,-3,/,/
CC(NC(=O)OC1CC2CCC1(C)C2(C)C)P(=O)(Oc1ccccc1)Oc1ccccc1 (configuration not stated),/,/,/,/,-10,/,/
O=C(NCCN1CCC2(CC1)C(=O)NCN2c1ccccc1)c1ccc2ccccc2c1,/,/,/,-15,6,/,/
CC1CCC[C@H](O)CCCCCc2cc(O)cc(O)c2C(=O)O1 (some centres not stated),-7,-9,-12,4,0,/,/
CC(=O)OC1CC2OC3C=C(C)CCC3(C)C1(C)C21CO1 (configuration not stated),95*,96*,103*,69*,85*,17*,72*
Cc1ccccc1C(=O)N1Cc2cnnn2-c2ccccc2C1C#N (configuration not stated),2,9,9,23,15,/,/
C=CC1CN2CCC1CC2C(OC(C)=O)c1ccnc2ccc(OC)cc12 (configuration not stated),9,-1,7,-13,13,/,/
Cc1cc(-c2ccccc2)cc(-c2ccccc2)[n+]1CCc1ccccc1,57,39,63,17,38*,15*,26
O=C(Nc1ccccc1)c1cccn(Cc2ccccc2)c1=O,-21,-46,-43,1,8,/,/
CC(=O)c1c(C)n(C2CCCCC2)c2ccc(O)cc12,69*,73*,38,25,51*,17*,20
CC(=O)c1cn(Cc2ccccc2C#N)c2ccccc12,28,6,45,27,47*,2,53*
CC(C)c1oc(=O)cc2c1[C@@H](O)[C@H]1OC(=O)[C@@]3(C)C[C@@H](O)[C@@H](O)[C@@]2(C)C13 (some centres not stated),76*,10,92*,49,41*,-18,30
